Assay results reported in the supplement of paper PMC4683952.
Where a name gives a salt, the structure may show the parent alone. Among all 1,200 compounds or so, about 50 (4%) showed activity. No stated cut-off is given here; in the data, all actives reach 1.3 or more but so do some inactives. Shown is part of a subset that was picked to be rich in actives.

The molecules below were run on Lgr5 (MarsCy1-Lgr5-EGFP, U2OS) (assay: cell-surface Lgr5 expression (SCi1 fluorescence, background-subtracted) relative to WT DMSO (fold of DMSO control); higher = more Lgr5 at the plasma membrane, active = hit call of the paper). Details: U2OS MarsCy1-Lgr5-EGFP stable; treatment time: overnight; 16 µM; library: Johns Hopkins Clinical Compound Library.

cell-surface Lgr5 expression, inactive:
COc1cccc2c1C(=O)c1c(O)c3c(c(O)c1C2=O)C[C@@](O)(C(=O)CO)C[C@@H]3O[C@H]1C[C@H](N)[C@@H](O)[C@H](C)O1 [Epirubicin] 1.31
O=S(=O)([O-])[O-].[Cu+2] [Copper (II) sulfate] 1.27
CCN1C(=CC=Cc2ccc3ccccc3[n+]2CC)C=Cc2ccccc21 [Quinaldine blue (Pinacyanol chloride)] 1.53
CCCCNc1ccc(C(=O)OCCOCCOCCOCCOCCOCCOCCOCCOCCOC)cc1 [Benzonatate] 1.08
O=C(O)c1ccc[n+]([O-])c1 [Oxiniacic acid (nicotinic acid n-oxide)] 0.989
Cc1ccc(S(=O)(=O)NCl)cc1 [Chloramine-T hydrate] 0.672
CCC(=O)Oc1ccc(/C(CC)=C(\CC)c2ccc(OC(=O)CC)cc2)cc1 [Diethylstilbestrol dipropionate] 0.886
O=P(O)(O)OC1C(OP(=O)(O)O)C(OP(=O)(O)O)C(OP(=O)(O)O)C(OP(=O)(O)O)C1OP(=O)(O)O (configuration not stated) [Phytic acid, dodecasodium salt hydrate] 0.522
Br.N [Ammonium bromide] 1.09
CC1CCC(NC(=O)N(CCCl)N=O)CC1 (configuration not stated) [Semustine] 1.06
C[C@@H]1C/C=C/C=C/C=C/C=C/[C@H](O[C@@H]2O[C@H](C)[C@@H](O)[C@H](N)[C@@H]2O)C[C@@H]2O[C@](O)(C[C@@H](O)C[C@H]3O[C@@H]3/C=C/C(=O)O1)C[C@H](O)[C@H]2C(=O)O [Natamycin (Pimaricin)] 0.845
O=S(=O)([O-])[O-].O=S(=O)([O-])[O-].[Al+3].[Na+] [Aluminum sodium sulfate] 0.71
O=P([O-])([O-])[O-].O=P([O-])([O-])[O-].[Ca+2].[Ca+2].[Ca+2] [Calcium phosphate tribasic] 0.836
CC1=CC(=C(c2ccc(N)cc2)c2ccc(N)cc2)C=CC1=N [Basic fuchsin hydrochloride] 1.12
CC1(C)S[C@@H]2[C@H](NC(=O)COc3ccccc3)C(=O)N2[C@H]1C(=O)O 0.694
CC1(C)S[C@@H]2[C@H](NC(=O)COc3ccccc3)C(=O)N2[C@H]1C(=O)O [Penicillin V (phenoxymethyl penicillinic acid)] 1.08
NC[C@H]1O[C@H](O[C@H]2[C@H](O)[C@@H](O[C@H]3O[C@H](CO)[C@@H](O)[C@H](N)[C@H]3O)[C@H](N)C[C@@H]2N)[C@H](N)[C@@H](O)[C@@H]1O [Kanamycin B sulfate salt] 0.875
